aDG glyco act = alpha-DG glycosylation activation; Pro5-aDG cells, alpha-DG glycosylation AlphaScreen (IIH6); 0% Pro5, 100% B10-LARGE cell signal; 360,000 compounds, 0.22% hits; AID 624168; activation, % at 10 µM;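 active means activation of at least 8% versus controls, or a plate z-score of at least 8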;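 further: Pro5 are CHO cells carrying HIG-tagged alpha-DG that lacks glycosylation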
EBV LMP1 NFkB = Epstein-Barr LMP1 NF-kappaB reporter inhibition | LMP1-induced NF-kappaB luciferase reporter cells, luminescence | inhibition, % at 12.5 µM | 350,000 compounds, 0.69% hits; in the data active means inhibition above about 41%; inconclusive means no clear call, values can overlap the other calls
TROY signal inh = blocks TROY-dependent signaling in reporter cells. Q293 LMP1-TROYcd NF-kB luciferase reporter, 4 h. inhibition, % at 10 µM. 360,000 compounds, 0.98% hits. AID 1347056;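 active means compounds whose plate-normalised and pattern-corrected inhibition of the luciferase reporter signal at the single screening dose is 50% or more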
HSP90 refold inh = blocks HSP90-mediated luciferase refolding in reticulocyte lysate. 290,000 compounds, 0.91% hits. inhibition, % at 5.6 µM. Rabbit reticulocyte lysate, luciferase refolding luminescence, 3 h. AID 1789;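 active means inhibition above the screen-wide mean plus 3 SD, computed separately per campaign, cut at about 16% in these data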;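 further: inhibitors lower the luminescence because luciferase stays unfolded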
TWEAK Fn14 block = TWEAK-Fn14 signaling inhibition | 360,000 compounds, 2% hits | inhibition, % at 10 µM | AID 1159606 | TWEAK-stimulated Fn14 reporter cells, luciferase luminescence, 8 h; in the data active means inhibition above about 50%
LGR2 antag = blocks bursicon-induced cAMP signaling via Drosophila LGR2; HEK293 LGR2, CRE-luciferase, bursicon-stimulated, 4 h; inhibition, % at 9.99 µM; 380,000 compounds, 0.35% hits; AID 720647;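 active means drop in luminescence signal, shown as inhibition above about 50% in the replicate tests, limit read from the data, passing the limit was not always enough; inconclusive means probably only some replicates passing the limit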;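 further: agonist challenge used bursicon conditioned medium at about half maximal strength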
Hits are given with their value; i = inactive; ? = inconclusive; nt = no result given; ! = not active in a repeat. In the library only some 2.6% were active in any assay of this set; here they are far more common.

SMILES | aDG glyco act | EBV LMP1 NFkB | TROY signal inh | HSP90 refold inh | TWEAK Fn14 block | LGR2 antag
Cc1ccc(-c2nnc(-c3ccccc3Br)o2)cc1 | i | i | i | i | 57 | ?
COc1ccc(N2CCN(CCNC(=O)CCCn3c(=O)[nH]c4cc(Cl)ccc4c3=O)CC2)cc1 | i | 81 | i | i | i | i
COc1ccc(C2=NO[C@@H]3C(=O)N(C4CCCCC4)C(=O)[C@H]23)cc1OC | i | i | i | i | i | nt
O=C(Nc1nnc(C23CC4CC(CC(C4)C2)C3)s1)c1ccc(N2C(=O)CCC2=O)cc1 | i | 81 | i | i | i | i
C[C@@H]1CN([C@H](C)CO)C(=O)c2cc(N(C)C)ccc2O[C@@H](C)CCCCO[C@@H]1CN(C)Cc1ccc(C(F)(F)F)cc1 | nt | nt | nt | nt | nt | i
Cc1c(C(=O)Nc2nonc2-c2ccc(F)cc2)oc2ccc(F)cc12 | i | i | i | i | 79 | i
N#C[C@@H]1[C@H](c2ccc(C#Cc3ccccc3F)cc2)[C@@H](CO)N1C(=O)C1CCCC1 | nt | nt | nt | nt | nt | 66
COc1cccc(C#Cc2ccc([C@@H]3[C@@H](C#N)N(C(=O)C4CCC4)[C@H]3CO)cc2)c1 | nt | nt | nt | nt | nt | i
O=C1c2ccccc2C(=O)C1c1nccc2ccccc12 | i | i | 55 | i | 97 | nt
CCn1c2ccccc2c2cc(/C=N/n3cnnc3)ccc21 | i | 83 | i | i | i | nt
CC(=O)N1c2ccc(S(=O)(=O)NCC3CCC(C(=O)Nc4cccc(C)n4)CC3)cc2CC1C (configuration not stated) | i | i | i | i | 58.8 | i
Cc1occc1C(=O)Nc1nnc(C(F)(F)F)s1 | i | i | i | i | i | i
CCOc1ccc(OCc2cccc(C(=O)O)c2)cc1 | i | 83.5 | i | nt | i | 102.4
CN(C)C(=O)C[C@H]1CC[C@H]2[C@@H](COC[C@H](O)CN2C(=O)C2CC2)O1 | nt | nt | nt | nt | nt | i
Cc1ccc(S(=O)(=O)N2CCCCC2)cc1NC(=O)CNc1ccccc1N1CCCC1=O | i | 41.7 | i | nt | i | i
Cc1ccc(-c2cc(=O)c3cc(C)ccc3[nH]2)cc1 | i | i | i | i | 67 | 53
O=C(NCC1CC1)[C@H]1[C@H](CO)[C@H]2Cn3c(ccc(-c4ccccc4F)c3=O)[C@@H]1N2Cc1cncnc1 | nt | nt | nt | nt | nt | i
CCN(CC)S(=O)(=O)c1cccc(-c2nnc(SCc3nc4ccccc4s3)o2)c1 | i | i | 57 | i | i | nt
CCOC(=O)N1CCN(C(=O)c2ccc3c(c2)sc2nc(-c4ccc(OC)cc4)cn23)CC1 | i | i | i | i | i | i
Cc1cc(=O)[nH]c(NCc2ccccc2)n1 | i | i | i | 16 | i | i
N=C(N)c1ccccc1 | i | 82! | i | nt | i | i
Cc1occc1-c1nc(-c2ccccn2)no1 | i | i | i | i | 62 | nt
O=C(Nc1cccc(Cl)c1)c1ccc(S(=O)(=O)NCC2CCCO2)cc1 (configuration not stated) | i | i | i | i | 62.8 | i
CCc1csc(N2[C@H](C#N)[C@@H](c3ccc(-c4cccc(F)c4)cc3)[C@@H]2CO)n1 | nt | nt | nt | nt | nt | i
O=C(CN1c2ccccc2Sc2ccccc21)NNC(=O)Nc1cccc(Cl)c1 | i | i | 52.6 | i | i | nt
SMILES | aDG glyco act | EBV LMP1 NFkB | TROY signal inh | HSP90 refold inh | TWEAK Fn14 block | LGR2 antag
CCOc1cc(/C=N/N=C/c2ccc(O)c(OCC)c2)ccc1O | i | i | i | i | i | i
CCc1ccc(CNc2ccc3c(c2)ncn3C(C)(C)C)cc1 | i | i | 66 | i | 82 | i
CCCN1C[C@H](C)[C@@H](OC)CN(C)C(=O)c2cc(NC(=O)COC)ccc2OC[C@H]1C | nt | nt | nt | nt | nt | i
O=C(NC12CC3CC(CC(C3)C1)C2)c1ccc(COc2ccc(Cl)cc2[N+](=O)[O-])o1 | i | i | i | i | i | nt
COc1cccc(NC(=O)N2C[C@H](O)COC[C@@H]3O[C@@H](CC(=O)NC4CCC4)CC[C@H]32)c1 | nt | nt | nt | nt | nt | i
O=C(Nc1ccc(Cl)cc1)c1ccco1 | i | 57 | i | i | i | i
O=C(Nc1cccc(S(=O)(=O)N2CCCCCC2)c1)c1ccc(Cl)nc1 | i | i | i | nt | i | i
O=C(N[C@@H]1CC[C@H](CCn2cc(-c3cccnc3)nn2)O[C@@H]1CO)c1ccccc1F | nt | nt | nt | nt | nt | i
Oc1ccc(-c2csc(-c3cccnc3)n2)cc1O | i | i | i | i | i | i
COc1ccc(-c2ccc(NC(=O)c3ccco3)cc2)nn1 | i | 57 | i | nt | 77 | 66
O=C(NCCCCc1ccccc1)c1cccc(NC(=O)C2CCCCC2)c1 | i | i | i | nt | i | i
Nc1ccc2oc(-c3cccc(Br)c3)nc2c1 | i | i | i | i | i | nt
CNC[C@H]1Oc2c(NS(=O)(=O)c3cccs3)cccc2C(=O)N([C@@H](C)CO)C[C@H]1C | nt | nt | nt | nt | nt | i
N#Cc1ccc(Nc2nc(-c3ccc(O)cc3O)cs2)cc1C(F)(F)F | i | i | 67 | nt | 86 | nt
CC(C)C#Cc1cnc2c(c1)C(=O)N([C@@H](C)CO)C[C@@H](C)[C@@H](CN(C)C(=O)Cc1ccccn1)O2 | nt | nt | nt | nt | nt | i
O=C(Nc1ccc2c(c1)OCO2)c1ccncc1 | i | i | i | i | i | nt
Cc1nc(C)c(C(=O)Nc2ccccc2)s1 | i | i | i | i | i | i
C[C@H](CO)N1C[C@H](C)[C@H](CN(C)C(=O)c2ccccc2)OCCCC[C@H](C)Oc2ccc(NC(=O)Nc3ccccc3)cc2C1=O | nt | nt | nt | nt | nt | i
O=C(NC1CC1)C1=C[C@@H](c2ccc(Br)cc2)C[C@@H](OCCCCO)O1 | i | i | 51 | i | i | nt
CCOC(=O)c1c(C(F)(F)F)cc(-c2ccc(F)cc2)nc1C | i | i | i | i | i | i
COc1ccccc1N(Cc1ccccc1)S(=O)(=O)c1cccc(C(=O)Nc2ncccc2C)c1 | i | i | i | nt | i | i
COc1cc(NC(=O)Cn2nc(C(F)(F)F)c3c2CCCC3)cc(OC)c1OC | i | i | nt | i | 66 | nt
CCC(=O)N1c2ccc(S(=O)(=O)N3CCN(CC)CC3)cc2CC1C (configuration not stated) | i | i | i | i | i | i
O=C1c2cc([N+](=O)[O-])cc3cc([N+](=O)[O-])cc(c23)C(=O)N1c1ccccn1 | i | i | i | i | 64 | i
Cc1noc(C)c1S(=O)(=O)Nc1ccc2c(c1)C(=O)N([C@@H](C)CO)C[C@@H](C)[C@@H](CN(C)S(=O)(=O)c1ccc(F)cc1)OCCCC[C@@H](C)O2 | nt | nt | nt | nt | nt | i
SMILES | aDG glyco act | EBV LMP1 NFkB | TROY signal inh | HSP90 refold inh | TWEAK Fn14 block | LGR2 antag
Cc1ccc(CN=Cc2[nH]c3ccc(Br)c(Cl)c3c2O)cc1 | 3.9 | i | i | i | i | i
O=C1C=C(c2c(O)ccc3ccccc23)c2ccccc2C1=O | i | i | i | nt | 102 | 95
COc1cc2c(c(OC)c1OC)-c1ccc(OC)c(=O)cc1C(N)CC2 (configuration not stated) | i | i | i | nt | 64 | i
C[C@@H]1CN([C@@H](C)CO)C(=O)c2cc(NC(=O)Cc3ccccc3)ccc2O[C@@H](C)CCCCO[C@@H]1CN(C)S(=O)(=O)c1cn(C)cn1 | nt | nt | nt | nt | nt | i
CCN(CC)S(=O)(=O)c1ccc2oc(C(=O)NC3CC3)c(C)c2c1 | i | i | i | i | i | i
COC(=O)c1ccc(/C=C(\C#N)C(=O)NC(C)c2ccccc2)cc1 (configuration not stated) | i | i | i | i | 57 | i

Compound activity (PubChem)
